Common to all, as to experiment: NCI-60 one-dose screen, 48 h (100 = growth as untreated, 0 = no growth, -100 = all killed)
The subject of experiment [1] is NCI-H23 lung. As to conditions: 10 µM unless noted.
Experiment [2] deals with NCI-H226 lung. The note with it: 10 µM unless noted.
For experiment [3], the system named is NCI-H322M lung. As to conditions: 10 µM unless noted.
Experiment [4] relates to HOP-62 NSCLC. As to conditions: 10 µM unless noted.
The test system of experiment [5] is NCI-H460 lung. The note with it: 10 µM unless noted.
Experiment [6] has as its system HOP-92 NSCLC. The note with it: 10 µM unless noted.
The test system of experiment [7] is NCI-H522 lung. The note with it: 10 µM unless noted.
Experiment [8] has as its system A549/ATCC NSCLC. The note with it: 10 µM unless noted.
The test system of experiment [9] is 786-0 renal. As to conditions: 10 µM unless noted.
The test system of experiment [10] is COLO 205 colon. The note with it: 10 µM unless noted.
Experiment [11] concerns DU-145 prostate. As to conditions: 10 µM unless noted.
Experiment [12] relates to K-562 leukemia. As to conditions: 10 µM unless noted.
For experiment [13], the system named is MALME-3M melanoma. The note with it: 10 µM unless noted.
The subject of experiment [14] is MDA-MB-231 breast. The note with it: 10 µM unless noted.
Experiment [15] deals with RXF 393 renal. The note with it: 10 µM unless noted.
The subject of experiment [16] is SF-268 CNS. The note with it: 10 µM unless noted.
Experiment [17] concerns SF-295 CNS. As to conditions: 10 µM unless noted.
Experiment [18] deals with SF-539 CNS. The note with it: 10 µM unless noted.
For experiment [19], the system named is UACC-257 melanoma. The note with it: 10 µM.
Experiment [20] has as its system M14 melanoma. As to conditions: 10 µM unless noted.

Compounds without any hit were thinned out: in the full panel of roughly 83,000, 20% have a hit.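 Method: cells in 96-well plates; compound added at one concentration; 48 h incubation; percent growth measured; values under 10 scored active.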 A number with no mark means an inactive call. The source made the active and inactive calls.

The values below come from PubChem BioAssay (NCI).

In the case of `C#C[C@]1(O)CC[C@H]2[C@@H]3CC=C4c5sc(-c6cccc(F)c6)nc5CC[C@]4(C)[C@H]3CC[C@@]21C`, the growth was 84.2% in experiment [1]; 83.5% in [2]; 73.8% in experiment [3]; 91.4% in experiment [4]; 93.5% in experiment [5]; 113% in experiment [6]. For the same molecule, the growth in experiment [7] is 89.2%; in experiment [8] it was 83.8%; in experiment [9] it was 65.3%; in [10] it was 97.9%; in experiment [11], 99.2%; in experiment [12], 19%. Further, the growth is 95.4% in [13]; 93.2% in experiment [14]; 20.7% in [15]; 85.8% in experiment [16]; 61.9% in experiment [17]; 67.3% in [18]. The growth in experiment [19] was 90%; in [20] it was 82%.

As for `Oc1ccc(CSc2nnc(-c3ccccc3)n2-c2ccccc2)c2cccnc12`, the growth in experiment [1] is 18.8%; in [2], 19.8%; in experiment [3], 18.5%; in experiment [4], 11.1%; in [5], 1.36% (active); in experiment [6], -14.4% (active). The growth was 12.6% in [7]; 13% in experiment [8]; 18.7% in experiment [9]; 61.7% in experiment [10]; 21.3% in experiment [11]; 11.2% in experiment [12]. Further, the growth in experiment [13] was 12.2%; in experiment [14], 31%; in experiment [15], -4.02% (active); in experiment [16], 17.2%; in [17], 0.953% (active); in experiment [18], 0.484% (active). Besides, the growth was 3.18% (active) in [19] and -10.6% (active) in experiment [20].

`CC(c1ccccc1)N1C(=O)/C(=C/c2csc(C#N)n2)SC1=S` (stereo not given): the growth in experiment [1] is 101%; in experiment [2] it was 97%; in experiment [3] it was 99.8%; in experiment [4], 103%; in [5], 106%; in [6] it was 85.5%. The growth in [7] is 75.4%; in experiment [8], 95.8%; in [9], 91%; in [10] it was 91.8%; in experiment [11], 87.7%; in experiment [12], 40.8%. The growth in [13] was 82.4%; in experiment [14], 90.1%; in experiment [15], 90.1%; in experiment [16] it was 101%; in experiment [17], 103%; in experiment [18], 93.4%. The growth is 81.7% in experiment [19] and 78.4% in [20].

On to `O=C(Nc1cccc(Cl)c1)Nc1nc2ccc([N+](=O)[O-])cc2s1`, for which the growth in [1] was -20.9% (active); in experiment [2] it was -7.2% (active); in experiment [3], 8.75% (active); in experiment [4], -1.84% (active); in [5], 2.75% (active); in [6], -11.9% (active). The growth is 2.99% (active) in experiment [7]; 10% in experiment [8]; 8.65% (active) in [9]; -54.2% (active) in [10]; 15.2% in experiment [11]; 4.51% (active) in experiment [12]. The growth in experiment [13] was -9.22% (active); in [14] it was -9.3% (active); in experiment [15], -26.4% (active); in [16], 9.76% (active); in [17], -68.9% (active); in [18] it was 7.66% (active). Moreover, the values for the growth in experiment [19] and in experiment [20] were -15.2% (active) and 0.118% (active), respectively.

Consider `CSc1nccc(-c2c(-c3ccc(F)c(OCc4ccc(F)cc4)c3)nc3sccn23)n1`, for which the growth is 60.2% in experiment [1]; 76.6% in [2]; 91.3% in experiment [3]; 104% in experiment [4]; 89.8% in experiment [5]; 54.5% in [6]. The growth in experiment [7] was 66.7%; in experiment [8] it was 78.7%; in [9], 74.4%; in experiment [10], 83.8%; in experiment [11], 88.5%; in experiment [12] it was 59.7%. Also, the growth is 104% in experiment [13]; 65.8% in experiment [14]; 84% in experiment [15]; 83.9% in experiment [16]; 80.3% in experiment [17]; 73.3% in experiment [18]. Moreover, the growth in [19] is 64.4%; in [20], 89%.

As for `O=S(=O)(Nc1ccc(C2CC2)cc1)c1ccc(-c2cnc(C3CC3)o2)cc1`, the growth in experiment [1] is 73.9%; in experiment [2], 74.9%; in [3] it was 92.3%; in experiment [4], 62.2%; in experiment [5], 73.2%; in experiment [6] it was 77.3%. The growth is 59.6% in experiment [7]; 62.2% in experiment [8]; 88.5% in [9]; 88.9% in experiment [10]; 88.5% in [11]; 15.7% in experiment [12]. Also, the growth in experiment [13] is 66.6%; in experiment [14] it was 72.5%; in experiment [15] it was 74.6%; in experiment [16], 78%; in [17], 49.4%; in [18] it was 62.9%. Moreover, the growth is 79.8% in [19] and 53.6% in experiment [20].

Turning to `O=C(c1ccc(O)cc1)[C@@H]1[C@@H]2CCCN2[C@@]2(C(=O)N(C(=O)c3ccc(F)cc3)c3ccccc32)[C@H]1c1ccc(F)cc1`, the growth in [1] is 98.5%; in experiment [2], 94.3%; in experiment [3], 98.6%; in experiment [4], 97.4%; in [5] it was 99.6%; in experiment [6], 67%. The growth in [7] is 93.7%; in experiment [8], 96.6%; in experiment [9] it was 100%; in [10] it was 105%; in experiment [11], 102%; in [12], 75.7%. Moreover, the growth in experiment [13] was 84.2%; in [14] it was 82.5%; in experiment [15], 105%; in [16] it was 89.9%; in experiment [17] it was 96.2%; in experiment [18], 85.4%. The growth in experiment [19] was 103%; in experiment [20] it was 95.1%.

Take `COc1cc(CNC(=O)/C=C/c2ccccc2)ccc1OCC(=O)NO`: the growth is 103% in [1]; 97.4% in [2]; 103% in experiment [3]; 102% in [4]; 109% in experiment [5]; 98.4% in experiment [6]. The growth is 89.9% in experiment [7]; 101% in experiment [8]; 103% in experiment [9]; 102% in experiment [10]; 103% in experiment [11]; 88.9% in experiment [12]. The growth in [13] is 84.9%; in experiment [14], 98.4%; in experiment [15], 111%; in [16], 101%; in [17], 102%; in experiment [18], 100%. The growth in experiment [19] is 91.5%; in [20], 100%.
